# In PubChem BioAssay (NCI):
# Compounds without any hit were thinned out: in the full panel of roughly 79,000, 15% have a hit. Values without a mark were called inactive. The source made the active and inactive calls. Cut-off read from the data, not from the text of the source: active = growth inhibition above about 70%; inactive = the rest. Where a SMILES comes first, the peptide text is derived from it. The star is where a group is joined. Fmoc = O=C(OCC1c2ccccc2-c2ccccc21)*; OBn = c1ccc(CO*)cc1; tBu = CC(C)(C)*
# Assays:
# [1] = NCI Yeast Anticancer Drug Screen. Data for the rad50 strain (AID 155);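 note: 0% = growth of vehicle-only cultures of the same strain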; conditions: S. cerevisiae rad50 strain growth inhibition; at 50.0 µM; active compounds read high
# How it was run: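 Relative growth inhibition (compound vs vehicle) was measured in yeast with a defined repair-gene alteration.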
# [2] = NCI Yeast Anticancer Drug Screen. Data for the mec2-1 strain (AID 157); conditions: S. cerevisiae mec2-1 strain, at 50.0 µM, active compounds read high
# How it was run: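 Strain: mec2-1 (DNA repair/cell cycle alteration). Compound exposure, then growth measured; inhibition expressed relative to vehicle.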
# [3] = NCI Yeast Anticancer Drug Screen. Data for the sgs1 mgt1 strain (AID 161);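 note: 0% = growth of cultures given vehicle only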; conditions: S. cerevisiae sgs1 mgt1 strain, at 50.0 µM, active compounds read high
# How it was run: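 Mutant yeast exposed to compound; growth scored against vehicle-only wells.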
# [4] = NCI Yeast Anticancer Drug Screen. Data for the cln2 rad14 strain (AID 165);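 note: 0% = growth equal to vehicle treated cultures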; conditions: S. cerevisiae cln2 rad14 strain, at 50.0 µM, active compounds read high
# How it was run: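 Compounds are applied to the cln2 rad14 yeast strain, and growth is then compared with that of vehicle-treated cultures to give inhibition.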
# [5] = NCI Yeast Anticancer Drug Screen. Data for the bub3 strain (AID 167); conditions: S. cerevisiae bub3 mutant strain, at 50.0 µM, active compounds read high
# How it was run: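 Screening used yeast with an engineered genetic alteration affecting cell cycle control. Compound-exposed cultures were compared with vehicle cultures, and reduced growth was taken as inhibition.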
# [6] = NCI Yeast Anticancer Drug Screen. Data for the mlh1 rad18 strain (AID 175); conditions: S. cerevisiae mlh1 rad18 strain growth inhibition; at 50.0 µM; active compounds read high
# How it was run: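 Read-out is yeast growth inhibition, calculated against vehicle-only controls. The compound was applied to a strain engineered with DNA damage repair alterations.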
SMILES,growth inhibition [1],growth inhibition [2] [%],growth inhibition [3] [%],growth inhibition [4] [%],growth inhibition [5] [%],growth inhibition [6] [%]
O=C(O)C(CCl)c1ccccc1 (stereo unspecified),7.05%,-3.1,0.4,-17.1,9.85,2.25
COC(=O)c1cncc(C(=O)OC)c1,-3.9%,-12,2.75,-2.35,1.95,12.8
N#CCOc1ccc(Cl)cc1,-10.7%,-16.2,-13.1,-53.2,1.8,-3.65
CC(C)(C)c1ccc(OS(=O)(=O)c2ccccc2)c(Cl)c1,-8.25%,-1.15,-1.55,-14.1,1.5,0.85
COc1ccccc1NC(=O)N1CCN(c2cccc(C)c2)CC1,4.5%,-2.3,12.6,-15.7,37.4,-8.4
CCOC(=O)c1cn(C)c2c1C(=O)C(C(=O)OCC)CC(=O)N2 (stereo unspecified),-4.55%,-4.15,-11.6,-53.6,-6.4,-8.25
CCN(CC)CCNC(=O)c1cn2c(ccc3sc4ccccc4c(=O)c32)n1,70.8% (active),57.5,48.7,38.3,26.3,28.8
O=[N+]([O-])c1ccc2nc(Cl)cnc2c1,25.2%,31.2,16.5,-5.2,3.8,38.6
Cc1ccc(C(=O)Nc2ccc(CP(=O)(O)O)cc2)cc1NC(=O)c1cccc(N)c1,-27.2%,-14.7,-20.4,0.9,-9,4.15
C#CC(CCC)NC(C)(C)C (stereo unspecified),31.7%,-13.9,7.35,-10.8,1.95,21.3
Cc1ccc(NC(=O)NC23CC4CC(CC(F)(C4)C2)C3)cc1,20.1%,4.45,-34,0.25,-3.65,-12.3
CCOC(=O)N/N=C(\C)c1ccc(OC)cc1,17.8%,21.9,20.1,11.3,34.9,19.1
CC(=O)Nc1cc([N+](=O)[O-])ccc1CC(O)c1ccccc1 (stereo unspecified),-2.25%,-17.1,-4.1,-15.5,-1,-16.4
O=[N+]([O-])c1ccc(Cl)c(OCCBr)c1,0%,3.15,-2.05,1.15,31.9,9
CSC1(C(=O)O)C2CCC3C2CCC31 (stereo unspecified),12.7%,16.1,9.95,26.9,51.2,41.5
O=[N+]([O-])c1ccc(N=CC2CCC=CO2)cc1 (stereo unspecified),-4.3%,17.8,-10.2,-27.9,-9.4,-14.9
CCc1nc(N)nc(-c2nc(N)nc(CC)c2C)c1C,10.8%,-2.4,-8.4,-7.8,-29.4,15.8
CN1C(c2ccccc2)=C(C#N)C(=O)CC(c2ccc(Cl)cc2)N1C (stereo unspecified),-7.75%,0.05,-4.75,-15.8,-15.8,2.65
Cn1c(=O)c2ccccc2c2cc(Br)ccc21,41.1%,6.05,4.15,-14.8,7.8,20.6
COc1cc(O)c2c(=O)c(OC)c(-c3ccc4c(c3)OCO4)oc2c1,4.6%,6.2,-9.85,2.35,-24.2,-44.4
CCOC(=O)c1sc(SC)nc1NC(=O)c1ccc(Cl)cc1,-26.6%,19.8,-49.6,0.7,-2.55,-24.7

SMILES,growth inhibition [1],growth inhibition [2] [%],growth inhibition [3] [%],growth inhibition [4] [%],growth inhibition [5] [%],growth inhibition [6] [%]
CCCNC(=S)/N=C/c1c(O)cc(C)oc1=O,-51.6%,-65.6,-24.2,-0.3,-18.5,-42.2
O=C(O)/C=C(/CC(=O)O)c1ccc(O)cc1,-14.9%,-21.7,-9.9,-4.55,-18.6,-14.3
CCC(=O)N(C)C1(C#N)CCCCC1,29.4%,-42.9,13,0.1,4.85,24.2
CC(=O)Nc1cc2cc(Br)ccc2oc1=O,28.9%,33.4,18.9,40,50.1,36.3
Clc1ccc(N=Cc2ccc(C=Nc3ccc(Cl)c(Cl)c3)cc2)cc1Cl,-7.7%,-21.8,15.7,11,16.9,11.6
NC1=NS(=O)(=O)Nc2nc(-c3ccc([N+](=O)[O-])o3)[nH]c21,50.5%,-8.6,26.1,23.2,-2.7,50.5
CC(=O)[O-].Cc1ccnc(NS(=O)(=O)c2ccc(N=Cc3ccccc3[O-])cc2)n1.Cc1ccnc(NS(=O)(=O)c2ccc(N=Cc3ccccc3[O-])cc2)n1.[Cu+2],9%,2,2.6,19.1,11.1,34.4
O=C1NC(=S)NC(=O)C1=Cc1ccccc1OCc1ccccc1,-19.4%,-16.1,-0.55,-50.6,1.6,-16.6
O=C1c2ccccc2-c2ccc(N3C(=O)c4c(Br)c(Br)c(Br)c(Br)c4C3=O)cc21,10.6%,-2.2,12.9,-36.8,-4.6,-17.5
C/C(=N\OC(=O)c1c(-c2c(Cl)cccc2Cl)noc1C)c1ccccc1O,1.5%,-23.4,-1.6,12.2,-21.9,-4.75
NC(=O)CCC(NS(=O)(=O)c1ccc(NC(=O)c2ccccc2)cc1)C(=O)O (stereo unspecified),4%,-4.1,-22.9,19.6,-5.7,-1.95
COc1cc(C(=O)O)ccc1OC(C)=O,7.4%,-20.1,-2.15,2.15,-6.6,1.35
O=C(c1ccccc1)c1ccc2cccc3c2c1CC3,40.2%,14.6,32.1,20.8,51.6,34.4
Cc1ccc(S(=O)NOCc2ccccc2)cc1 (stereo unspecified),3.25%,16.4,5.3,11.4,11.1,51
CC(C)C(C(=O)O)C(=O)O,3.55%,10.5,4.75,1.25,3.9,19.1
O=C(O)c1ccccc1C(=O)OCc1ccccc1,-0.15%,16.1,6.25,-11.2,8.25,11.9
COC1CCCCC(=NNC(N)=O)CCCC1 (stereo unspecified),-0.2%,-2.65,-13.2,-44.6,-7.15,-1.15
CCC(C)(C)c1ccc([N+](=O)[O-])cc1,18.3%,8.8,27.4,15.7,-0.65,2.35
CC(OC(C)(C)C)C(NC(=O)OCC1c2ccccc2-c2ccccc21)C(=O)NC(Cc1ccccc1)C(=O)OCc1ccccc1 (stereo unspecified) (Fmoc-Thr(tBu)-Phe-OBn; configuration not given here),-32.2%,-7.7,-4.5,-15.7,-18.6,0.45
O=C1c2sccc2[C@H](NC(=O)C(F)(F)F)[C@@H]1Cl,4.5%,3.45,1.1,25.1,7.25,18.6
